This note sets out measurements from the supplement of paper PMC8866396.

± gives the standard deviation of the averaged measurements.

In one experiment the test system is IL-6-GFP PC-9GR. In words: cell viability (CCK-8 OD) relative to DMSO control (fraction of control); higher = more viable cells. Conditions: compound concentration: 10 uM; treatment time: 48 h. A digest of the protocol: (§1)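 PC-9 and PC-9GR lung cancer cells carrying a lentiviral construct that overexpresses IL-6-GFP were seeded in 96-well plates at 3000 cells/well. Every compound in a purchased 510-compound library was applied at a final 10 μM for 48 h, and a parallel set of plates was kept for GFP imaging. Cell viability was read by CCK-8 absorbance, taking each well's optical density as a ratio to the vehicle control well. Two independent replicates were run.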

In another experiment the test system is IL-6-GFP PC-9. Described as above. Conditions: compound concentration: 10 uM; treatment time: 48 h. A digest of the protocol:
as §1

With `O=C(Oc1ccccc1C(=O)O)c1ccccc1O` [Sasapyrine], the results for the cell viability with IL-6-GFP PC-9GR and in the experiment on IL-6-GFP PC-9 were 0.988 ± 0.067 and 1.25 ± 0.019, respectively.
The corresponding values for `CC1CC2C3CC(F)C4=CC(=O)C=CC4(C)C3(F)C(O)CC2(C)C1(O)C(=O)CO` (stereo not drawn) [Diflorasone] are 0.825 ± 0.11 and 0.833 ± 0.23.
On the same counts, the results for `C=C(NC(=O)C(=C)NC(=O)c1csc(C2=NC3c4csc(n4)C4NC(=O)c5csc(n5)C(C(C)(O)C(C)O)NC(=O)C5CSC(=N5)/C(=C/C)NC(=O)C(C(C)O)NC(=O)c5csc(n5)C3(CC2)NC(=O)C(C)NC(=O)C(=C)NC(=O)C(C)NC(=O)C(C(C)CC)NC2C=Cc3c(C(C)O)cc(nc3C2O)C(=O)OC4C)n1)C(N)=O` (stereo not drawn) [Thiostrepton] are 0.184 ± 0.083 and 0.412 ± 0.15.
With `CC(=O)Nc1cccc(-n2c(=O)n(C3CC3)c(=O)c3c(Nc4ccc(I)cc4F)n(C)c(=O)c(C)c32)c1`, the cell viability was 1.04 ± 0.14 with IL-6-GFP PC-9GR and 0.791 ± 0.31 in the experiment on IL-6-GFP PC-9.
On the same counts, the results for `CC1(C)SC2C(NC(=O)C(c3ccccc3)S(=O)(=O)[O-])C(=O)N2C1C(=O)[O-].[Na+].[Na+]` (stereo not drawn) [Sulbenicillin Sodium] are 0.802 ± 0.17 and 0.857 ± 0.019.
Regarding `CNC(=O)c1cc(Oc2ccc(NC(=O)Nc3ccc(Cl)c(C(F)(F)F)c3)cc2)ccn1.Cc1ccc(S(=O)(=O)O)cc1` [Sorafenib Tosylate], the cell viability came to 0.85 ± 0.18 in the experiment on IL-6-GFP PC-9GR and 0.524 ± 0.017 with IL-6-GFP PC-9.
The corresponding values for `C=CC(=O)Nc1cc(Nc2nccc(-c3cn(C)c4ccccc34)n2)c(OC)cc1N(C)CCN(C)C.CS(=O)(=O)O` [Osimertinib mesylate] are 0.206 ± 0.046 and 0.298 ± 0.12.
As for `CNC1CCC(c2ccc(Cl)c(Cl)c2)c2ccccc21.Cl` (stereo not drawn) [Sertraline HCl], the cell viability with IL-6-GFP PC-9GR is 0.338 ± 0.063; in the experiment with IL-6-GFP PC-9, 0.664 ± 0.35.
As to `COc1ccc2c(c1)nc(S(=O)Cc1ncc(C)c(OC)c1C)[n]2[Na]` (stereo not drawn) [Omeprazole Sodium], the figures for the cell viability with IL-6-GFP PC-9GR and in the experiment on IL-6-GFP PC-9 were 0.872 ± 0.13 and 0.963 ± 0.16, respectively.
On the same counts, the results for `O=C(O)Cc1ccccc1Nc1c(Cl)cccc1Cl.OCCN1CCCC1` [Diclofenac Epolamine] are 1.34 ± 0.62 and 1.06 ± 0.16.
The corresponding values for `Cn1c(=O)cc(N2CCCC(N)C2)n(Cc2ccccc2C#N)c1=O` (stereo not drawn) [Alogliptin(SYK-322)benzoate] are 0.986 ± 0.057 and 1.05 ± 0.088.
The corresponding values for `Cc1nc(Nc2ncc(C(=O)Nc3c(C)cccc3Cl)s2)cc(N2CCN(CCO)CC2)n1.Cl` [Dasatinib hydrochloride] are 0.517 ± 0.025 and 0.438 ± 0.063.
Consider `O=NN(CCCl)C(=O)NCCCl` [Carmustine], for which the cell viability worked out at 1.21 ± 0.32 in the experiment with IL-6-GFP PC-9GR and 1.26 ± 0.063 in the experiment with IL-6-GFP PC-9.
On the same counts, the results for `CC12CCC(=O)C=C1CCC1C2C(O)CC2(C)C1CCC2(O)C(=O)CO` (stereo not drawn) [Hydrocortisone] are 1.41 ± 0.42 and 0.995 ± 0.24.
Take `CC1(C(=O)O)CCC2(C)CCC3(C)C(=CC(=O)C4C5(C)CCC(OC6OC(C(=O)O)C(O)C(O)C6OC6OC(C(=O)O)C(O)C(O)C6O)C(C)(C)C5CCC43C)C2C1.N` (stereo not drawn) [Ammonium Glycyrrhizinate]: the cell viability in the experiment with IL-6-GFP PC-9GR was found to be 1.42 ± 0.25; in the experiment with IL-6-GFP PC-9, 1.31 ± 0.014.
On to `CN1C(C(=O)Nc2ccccn2)=C(O)c2sccc2S1(=O)=O` [Tenoxicam], for which the cell viability turned out to be 1.16 ± 0.15 in the experiment on IL-6-GFP PC-9GR and 1.21 ± 0.1 with IL-6-GFP PC-9.
As to `CCN(CC)Cc1cc(Nc2ccnc3cc(Cl)ccc23)ccc1O.Cl.Cl.O.O` [Amodiaquine dihydrochloride dihydrate], the cell viability came to 1.05 ± 0.011 in the experiment on IL-6-GFP PC-9GR and 0.756 ± 0.039 in the experiment on IL-6-GFP PC-9.
The corresponding values for `O=c1oc2cc(O)ccc2s1` [Tioxolone] are 1.06 ± 0.041 and 1.121 ± 0.0078.
The corresponding values for `O=C(O)COc1nn(Cc2ccccc2)c2ccccc12` [Bendazac] are 1.85 ± 0.092 and 1.14 ± 0.11.
On the same counts, the results for `COc1ccnc(CS(=O)c2nc3ccc(-n4cccc4)cc3[nH]2)c1C` (stereo not drawn) [Ilaprazole] are 1.17 ± 0.38 and 1.29 ± 0.23.
`CCC1=CC2CN(C1)Cc1c([nH]c3ccccc13)C(C(=O)OC)(c1cc3c(cc1OC)N(C)C1C(O)(C(=O)OC)C(OC(C)=O)C4(CC)C=CCN5CCC31C54)C2.O=C(O)C(O)C(O)C(=O)O.O=C(O)C(O)C(O)C(=O)O` (stereo not drawn) [Vinorelbine Tartrate]: the cell viability worked out at 0.559 ± 0.13 in the experiment on IL-6-GFP PC-9GR and 0.566 ± 0.081 with IL-6-GFP PC-9.
As for `Cc1cnc(NC(=O)C2=C(O)c3ccccc3S(=O)(=O)N2C)s1` [Meloxicam], the cell viability in the experiment on IL-6-GFP PC-9GR is 1.2096 ± 0.0007; in the experiment with IL-6-GFP PC-9, 1.4 ± 0.41.
The corresponding values for `CNCC(O)c1ccc(O)c(O)c1.O=C(O)C(O)C(O)C(=O)O` (stereo not drawn) [Epinephrine bitartrate] are 1.17 ± 0.15 and 1.2 ± 0.022.
The corresponding values for `NC(=S)N/N=C/c1ncccc1N` [Triapine] are 0.255 ± 0.16 and 0.287 ± 0.024.
Consider `CC1=C(/C=C/C(C)=C/C=C/C(C)=C/C(=O)Nc2ccc(O)cc2)C(C)(C)CCC1` [Fenretinide], for which the cell viability with IL-6-GFP PC-9GR stood at 0.47 ± 0.12; with IL-6-GFP PC-9, 0.449 ± 0.14.
The corresponding values for `CC(CCC(=O)[O-])C1CCC2C3C(O)CC4CC(O)CCC4(C)C3CC(O)C12C.[Na+]` (stereo not drawn) [Sodium cholate] are 0.344 ± 0.23 and 0.997 ± 0.067.
For `CC(=O)N1CC(O)CC1C(=O)O` (stereo not drawn) [Oxaceprol], the cell viability is 1.22 ± 0.15 in the experiment with IL-6-GFP PC-9GR and 1.05 ± 0.098 in the experiment on IL-6-GFP PC-9.
Consider `C=C1CCC2C(C)(COC(=O)CCC(=O)O)C(OC(=O)CCC(=O)O)CCC2(C)C1/C=C/C1=CCOC1=O` (stereo not drawn) [Dehydroandrographolide Succinate], for which the cell viability was 0.966 ± 0.062 in the experiment on IL-6-GFP PC-9GR and 1.16 ± 0.016 in the experiment with IL-6-GFP PC-9.
On the same counts, the results for `Cn1cc(C2=C(c3cccc(N)c3)C(=O)NC2=O)c2ccccc21` are 0.303 ± 0.31 and 0.677 ± 0.15.
